Test results: the supplement of paper PMC8728848
This is one part of a sample in which the strongest signals are shown more often than they occur.

What was measured:
Test in all cases: glycan array binding signal (z-score within array); higher = stronger binding
Settings in all cases: glycan notation: IUPAC condensed, linker removed
[1] = biological target: Fuc(a1-2)Gal(b1-3)GalNAc(b1-3)Gal(a1-4)Gal(b1-4)Glc
Outline: (§1)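 The binding signal is a Z-score computed within each array and averaged over linkers. Arrays of the same protein sequence at different concentrations or buffers were also averaged together. Data originate from 3228 arrays in the Consortium for Functional Glycomics database, kept only where the protein sequence was available.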

[2] = biological target: Fuc(a1-2)Gal(b1-3)GalNAc(b1-4)[Neu5Ac(a2-3)]Gal(b1-4)Glc
Outline: as §1

[3] = biological target: Fuc(a1-2)Gal(b1-4)[Fuc(a1-3)]GalNAc(b1-3)Gal(b1-4)[Fuc(a1-3)]GlcNAc
Outline: as §1

[4] = biological target: Fuc(a1-2)Gal(b1-4)[Fuc(a1-3)]GalNAc(b1-3)Gal(b1-4)[Fuc(a1-3)]GlcNAc(b1-3)Gal(b1-4)[Fuc(a1-3)]GalNAc
Outline: as §1

[5] = biological target: Fuc(a1-2)Gal(b1-4)[Fuc(a1-3)]GlcNAc
Outline: as §1

[6] = biological target: Fuc(a1-2)[Gal(a1-3)]Gal(b1-4)Glc
Outline: as §1

[7] = biological target: Fuc(a1-3)[Gal(b1-4)]GlcNAc(b1-4)Gal(b1-4)[Fuc(a1-3)]GlcNAc(b1-4)Gal(b1-4)[Fuc(a1-3)]GlcNAc
Outline: as §1

[8] = biological target: Gal(b1-3)GalNAc(b1-4)Gal(b1-4)Glc
Outline: as §1

[9] = biological target: Gal(b1-3)GalNAc(b1-4)[Neu5Ac(a2-3)]Gal(b1-4)Glc
Outline: as §1

Gal4S(b1-4)GlcNAc = biological target: Gal4S(b1-4)GlcNAc
Outline: as §1

Gal6S(b1-4)GlcNAc = biological target: Gal6S(b1-4)GlcNAc
Outline: as §1

GlcA(b1-6)Gal = biological target: GlcA(b1-6)Gal
Outline: as §1

[10] = biological target: GlcNAc(b1-4)[GlcNAc(b1-6)]GalNAc
Outline: as §1

[11] = biological target: Man(a1-2)Man(a1-2)Man(a1-3)[Man(a1-2)Man(a1-6)[Man(a1-3)]Man(a1-6)]Man(b1-4)GlcNAc(b1-4)GlcNAc
Outline: as §1

Neu5Ac(a2-3)Gal = biological target: Neu5Ac(a2-3)Gal
Outline: as §1

[12] = biological target: Neu5Ac(a2-3)Gal(b1-3)[Fuc(a1-4)]GlcNAc
Outline: as §1

[13] = biological target: Neu5Ac(a2-3)Gal(b1-4)GlcNAc
Outline: as §1

[14] = biological target: Neu5Ac(a2-3)Gal6S(b1-4)[Fuc(a1-3)]GlcNAc
Outline: as §1

[15] = biological target: Fuc(a1-2)Gal(b1-3)GalNAc(b1-3)Gal(b1-4)Glc
Outline: as §1

Fuc(a1-2)Gal(b1-4)Glc = biological target: Fuc(a1-2)Gal(b1-4)Glc
Outline: as §1

[16] = biological target: Fuc(a1-2)Gal(b1-4)GlcNAc(b1-3)Gal(b1-4)GlcNAc
Outline: as §1

[17] = biological target: Fuc(a1-3)[Gal3S(b1-4)]GlcNAc
Outline: as §1

Gal(a1-4)Gal(b1-4)Gal = biological target: Gal(a1-4)Gal(b1-4)Gal
Outline: as §1

Gal(a1-6)Glc = biological target: Gal(a1-6)Glc
Outline: as §1

[18] = biological target: Gal(b1-3)[Fuc(a1-4)]GlcNAc(b1-3)Gal(b1-4)GlcNAc
Outline: as §1

[19] = biological target: Gal(b1-3)[Neu5Ac(a2-6)]GlcNAc
Outline: as §1

[20] = biological target: Gal(b1-3)[Neu5Ac(a2-6)]GlcNAc(a1-4)Gal(b1-4)Glc
Outline: as §1

[21] = biological target: Gal(b1-4)GalNAc(b1-3)[Fuc(a1-2)]Gal(b1-4)GlcNAc
Outline: as §1

GalNAc(b1-4)GlcNAc = biological target: GalNAc(b1-4)GlcNAc
Outline: as §1

GlcNAc(b1-3)Gal = biological target: GlcNAc(b1-3)Gal
Outline: as §1

[22] = biological target: GlcNAc(b1-3)[GlcNAc(b1-4)][GlcNAc(b1-6)]GlcNAc
Outline: as §1

[23] = biological target: GlcNAc(b1-4)GlcNAc(b1-4)GlcNAc
Outline: as §1

[24] = biological target: Man(a1-2)Man(a1-2)Man(a1-3)Man
Outline: as §1

[25] = biological target: Man(a1-3)[Man(a1-6)]Man(b1-4)GlcNAc(b1-4)GlcNAc
Outline: as §1

Man(b1-4)GlcNAc = biological target: Man(b1-4)GlcNAc
Outline: as §1

[26] = biological target: Neu5Ac(a2-3)Gal(b1-3)GlcNAc6S
Outline: as §1

[27] = biological target: Fuc(a1-2)Gal(b1-3)GlcNAc(b1-3)Gal(b1-4)Glc
Outline: as §1

[28] = biological target: Fuc(a1-2)[GalNAc(a1-3)]Gal(b1-4)Glc
Outline: as §1

Fuc(a1-3)GlcNAc = biological target: Fuc(a1-3)GlcNAc
Outline: as §1

[29] = biological target: Fuc(a1-3)[Gal(b1-4)]Glc6S
Outline: as §1

Gal(b1-3)GalNAc = biological target: Gal(b1-3)GalNAc
Outline: as §1

[30] = biological target: Gal(b1-3)GlcNAc(b1-3)Gal(b1-4)Glc
Outline: as §1

[31] = biological target: Gal(b1-3)[Neu5Ac(a2-6)]GlcNAc(b1-6)Gal(b1-4)Glc
Outline: as §1

[32] = biological target: Gal(b1-4)GlcNAc(b1-3)Gal(b1-4)Glc
Outline: as §1

Gal4S6S(b1-4)GlcNAc = biological target: Gal4S6S(b1-4)GlcNAc
Outline: as §1

Glc(b1-4)Glc = biological target: Glc(b1-4)Glc
Outline: as §1

[33] = biological target: GlcNAc(b1-3)Gal(b1-4)GlcNAc(b1-3)Gal(b1-4)GlcNAc
Outline: as §1

[34] = biological target: Man(a1-2)Man(a1-6)[Man(a1-3)]Man(a1-6)[Man(a1-2)Man(a1-2)Man(a1-3)]Man
Outline: as §1

[35] = biological target: Neu5Ac(a2-3)Gal(b1-4)GlcNAc(b1-3)Gal(b1-4)GlcNAc(b1-3)Gal(b1-4)GlcNAc
Outline: as §1

[36] = biological target: Neu5Ac(a2-6)Gal(b1-4)GlcNAc(b1-2)Man(a1-3)[GlcNAc(b1-2)Man(b1-4)GlcNAc(b1-2)Man(a1-6)]Man(b1-4)GlcNAc(b1-4)GlcNAc
Outline: as §1

[37] = biological target: Neu5Ac(a2-6)Gal(b1-4)GlcNAc6S
Outline: as §1

Neu5Ac(a2-6)GalNAc = biological target: Neu5Ac(a2-6)GalNAc
Outline: as §1

[38] = biological target: Neu5Ac(a2-8)Neu5Ac(a2-8)Neu5Ac(a2-3)Gal(b1-4)Glc
Outline: as §1

B1: DC SIGN CRD (Homo sapiens), Q9NNX6 (protein)
chain: QPCPWEWTFFQGNCYFMSNSQRNWHDSITACKEVGAQLVVIKSAEEQNFLQLQSSRSNRFTWMGLSDLNQEGTWQWVDGSPLLPSFKQYWNRGEPNNVGEEDCAEFSGNGWNDDKCNLAKFWICKKSAWSHPQFEK
glycan array binding signal (z-score) [1]: -0.37
glycan array binding signal (z-score) [2]: -0.377
glycan array binding signal (z-score) [3]: 5.67
glycan array binding signal (z-score) [4]: 3.54
glycan array binding signal (z-score) [5]: 4.18
glycan array binding signal (z-score) [6]: -0.339
glycan array binding signal (z-score) [7]: 5.8
glycan array binding signal (z-score) [8]: -0.385
glycan array binding signal (z-score) [9]: -0.363
glycan array binding signal (z-score) (Gal4S(b1-4)GlcNAc): -0.361
glycan array binding signal (z-score) (Gal6S(b1-4)GlcNAc): -0.39
glycan array binding signal (z-score) (GlcA(b1-6)Gal): -0.392
glycan array binding signal (z-score) [10]: -0.371
glycan array binding signal (z-score) [11]: 2.91
glycan array binding signal (z-score) (Neu5Ac(a2-3)Gal): -0.339
glycan array binding signal (z-score) [12]: -0.076
glycan array binding signal (z-score) [13]: -0.387
glycan array binding signal (z-score) [14]: -0.394

B2: TbCVNHOb (Tuber borchii) (protein)
chain: GSHIGPYMSFYASSEDVRTIEEGGRTWLVGRARRADGSWQDIKLDLDNIIGNRDGHLTWGEQNFTQSASDIRFNFEGGSNVPVLRAKLRNAAGGEQESDLNLGERLTNNNGDLVFN
glycan array binding signal (z-score) [1]: 2.01
glycan array binding signal (z-score) [15]: 4.24
glycan array binding signal (z-score) (Fuc(a1-2)Gal(b1-4)Glc): 0.347
glycan array binding signal (z-score) [16]: -0.268
glycan array binding signal (z-score) [17]: -0.469
glycan array binding signal (z-score) (Gal(a1-4)Gal(b1-4)Gal): 4.24
glycan array binding signal (z-score) (Gal(a1-6)Glc): 0.38
glycan array binding signal (z-score) [18]: -0.231
glycan array binding signal (z-score) [19]: -0.484
glycan array binding signal (z-score) [20]: 4.83
glycan array binding signal (z-score) [21]: -0.367
glycan array binding signal (z-score) (GalNAc(b1-4)GlcNAc): -0.366
glycan array binding signal (z-score) (GlcA(b1-6)Gal): -0.483
glycan array binding signal (z-score) (GlcNAc(b1-3)Gal): -0.16
glycan array binding signal (z-score) [22]: -0.077
glycan array binding signal (z-score) [23]: -0.364
glycan array binding signal (z-score) [24]: 5.4
glycan array binding signal (z-score) [11]: -0.449
glycan array binding signal (z-score) [25]: -0.197
glycan array binding signal (z-score) (Man(b1-4)GlcNAc): 0.106
glycan array binding signal (z-score) [26]: -0.045

B3: TbCVNHOb (Tuber borchii) (protein)
chain: MSFYASSEDVRTIEEGGRTWLVGRARRADGSWQDIKLDLDNIIGNRDGHLTWGEQNFTQSASDIRFNFEGGSNVPVLRAKLRNAAGGEQESDLNLGERLTNNNGDLVFN
glycan array binding signal (z-score) [1]: 0.303
glycan array binding signal (z-score) [27]: 1.56
glycan array binding signal (z-score) [28]: -0.147
glycan array binding signal (z-score) (Fuc(a1-3)GlcNAc): 0.012
glycan array binding signal (z-score) [29]: 0.185
glycan array binding signal (z-score) (Gal(b1-3)GalNAc): -0.117
glycan array binding signal (z-score) [9]: -0.245
glycan array binding signal (z-score) [30]: 5.86
glycan array binding signal (z-score) [31]: 1.4
glycan array binding signal (z-score) [32]: 2.32
glycan array binding signal (z-score) (Gal4S(b1-4)GlcNAc): 0.051
glycan array binding signal (z-score) (Gal4S6S(b1-4)GlcNAc): -0.061
glycan array binding signal (z-score) (Glc(b1-4)Glc): -0.189
glycan array binding signal (z-score) [33]: -0.144
glycan array binding signal (z-score) [24]: 1.35
glycan array binding signal (z-score) [34]: -0.185
glycan array binding signal (z-score) [35]: -0.237
glycan array binding signal (z-score) [36]: -0.008
glycan array binding signal (z-score) [37]: -0.275
glycan array binding signal (z-score) (Neu5Ac(a2-6)GalNAc): -0.28
glycan array binding signal (z-score) [38]: -0.118
